Lassa entry inh: blocks Lassa virus binding to or entry into cells. Lassa virus pseudotype entry inhibition, cell reporter. Potency, µM (doses to about 37.9 µM), for the others: top-dose activity change, negative = inhibition, usual class: inhibitors. actives 1.2% (n = 300,000). AID 540256; calls by dose curve; tested in HEK293 cells; also: potency is read from the fitted curve at half-maximal effect; nearly all actives have a fitted effect of over 50% in size
Marburg entry inh: blocks Marburg virus binding to or entry into cells | Marburg virus pseudotyped entry inhibition, cell reporter | Potency, µM (titrated, usually from 37.8 µM), for the others: top-dose activity change, negative = inhibition, hits mostly inhibitors | actives 1.8% (n = 300,000) | AID 540276; calls by dose curve; tested in HEK293 cells; also: potency is read from the fitted curve at half-maximal effect
HCMV inh: blocks human cytomegalovirus replication | activity change, negative = inhibition, % at 57.5 µM | actives 4.5% (n = 410,000) | HFF cells, HCMV-luciferase reporter, 72 h; stronger effect = lower value | AID 1259415; in the data active = activity change below about -60%; inconclusive = no clear call, values can overlap the other calls; inactive = above about -39%
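Steps: HFFs plated, 16 h 37C; compounds added; HCMV-luciferase added to MOI 1 PFU/cell; 72 h 37C; OneGlo reagent, 5 min room temperature; luminescence read, normalized to controls.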
FMDV inh: blocks foot and mouth disease virus | FMDV antiviral cell-based qHTS | Potency, µM (series often up to 57.9 µM), for inactives: top-dose activity change, negative = inhibition, hits mostly inhibitors | actives 1.2% (n = 410,000) | AID 1159524; calls by dose curve; tested in HEK293T cells; also: read-out not given here; potency is read from the fitted curve at half-maximal effect; nearly all actives have a fitted effect of over 45% in size
HCV inh: inhibitors of hepatitis C virus infection; Huh7.5.1 HCVcc-Cre infection, luciferase reporter, 44 h; AID 651820; Potency, µM (doses to about 41.8 µM), inactives show at the highest dose activity change, negative = inhibition, actives largely listed as inhibitors; actives 3.4% (n = 340,000); active = well fitted inhibition curve with a large enough effect; inconclusive = small, poorly fitted or top-dose-only effect, or another doubt; inactive = no such curve, though single readings can be large or run the other way; also: potency is read from the fitted curve at half-maximal effect
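Cells (1,000/well) were plated 4 h before compound, then infected with HCVcc-Cre virus (~0.5 moi). After 44 h further culture, infection was read as luciferase luminescence following a 15 min substrate incubation at room temperature.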
* = called active by the depositor; ? = inconclusive; / = no result given; [ ] = dose if it differs, or a comment. Only some compounds are listed: those with a hit (about 7.9% of all), similar ones and a draw of the others. % is scaled to controls: 0 for no effect and ±100 for the full control effect.

SMILES | Lassa entry inh | Marburg entry inh | HCMV inh | FMDV inh | HCV inh
Brc1ccccc1-c1nnc(SCc2nc3ccccc3s2)o1 | ? | ? | 129.0 | -5.1% | ?
COc1ccc(CN2CCOc3ccc(CN4CCCCC4CO)cc3C2)c(OC)c1 (configuration not stated) | / | / | / | -1.7% | /
COc1ccccc1/C=C/CN1CCC(n2nccc2NC(=O)CCc2ccccc2)CC1 | / | / | ? | ? | 3.55µM*
COc1cccc(C(=O)NCC2Cc3c(F)ccc(-c4ncccn4)c3O2)c1OC (configuration not stated) | / | / | / | -10.0% | /
N/C(=N\OC(=O)CC1CCCCC1)c1ccccn1 | ? | 2.0% | -60.5* | / | 6.1%
OC(c1ccc2c(c1)CN(Cc1c[nH]c3ccccc13)CCO2)c1ccccn1 (configuration not stated) | / | / | / | 3.0% | /
CC1(C)CC2CC(C)(CN2C(=S)Nc2ccccc2F)C1 (configuration not stated) | 1.4%[46.1 µM] | -15.7%[46.1 µM] | 2.8 | 29.6% | 16.6%
CCCCCN1C(=O)c2ccccc2[C@@]2(C(=O)OCC)Cc3cc(OC)ccc3[C@@H]12 | / | / | -109.4* | 10µM* | /
Cc1cccc(C(=O)N2CCN(c3ccccn3)CC2)c1 | 24.1% | -15.7% | -7.6 | -11.6% | 22.9%
C[C@H]1COC(=O)CC/C=C\C[C@H](CC(=O)N(CCO)Cc2ccccc2)C(=O)N1 | / | / | -28.0 | 0.0% | -12.2%
CCCCN(CCCNC(=O)CN1N=C(c2ccccc2)CCC1=O)c1ccccc1 | -22.3%[46.1 µM] | / | -38.1 | -10.1% | /
CC(C)(C)OC(=O)NCCCC[C@H](NC(=O)c1nc[nH]c1C(=O)NCC(=O)OCc1ccccc1)C(=O)OC(C)(C)C | / | / | -89.4* | -24.7% | 1.6%
CCn1c(C(=O)N2CCCC(C(=O)NCCCc3ccccc3)C2)cc2sccc21 (configuration not stated) | -18.4% | ? | -70.3* | / | ?
CCCc1cc(=O)[nH]c(Nc2cc(C)ccc2OC)n1 | -13.8%[46.1 µM] | ? | 15.5 | -6.3% | /
O=C(c1ccc(S(=O)(=O)Nc2ccccc2F)cc1)N1CCN(c2ccccn2)CC1 | / | / | -25.7 | ? | 4.47µM*
Cc1cccc(C)c1OCC(=O)Nc1cccc(NC(=O)c2ccco2)c1 | ? | ? | -31.2 | 0.0% | 11.2µM*
Cn1c(C(=O)N2CCCC(C(=O)NCCCSC3CCCCC3)C2)cc2sccc21 (configuration not stated) | 12.6µM* | ? | -61.1* | ? | ?
C[n+]1c2n(c3ccccc31)N=C(c1ccc(Cl)cc1)CS2 | ? | ? | -96.0* | ? | ?
O=C(NCCc1ccccc1)c1ccc(CSc2nc3ccncc3n2Cc2ccc(F)cc2)cc1 | -28.3%[46.1 µM] | 7.1%[46.1 µM] | -38.9 | -16.7% | /
Cc1cc(O)cc(C)c1C=Cc1cncc(C(=O)OC(C)(C)C)c1 | 0.791µM* | / | / | / | /
CC1/C(=N/O)CC(c2ccccc2)NC1c1ccccc1 (configuration not stated) | -11.4% | 1.3% | -27.6 | -25.1% | -3.4%
CCOc1ccc(C(=O)CCC(=O)NCC(=O)Nc2ccc(F)c(F)c2F)cc1 | / | / | 25.6 | -13.2% | /
COc1cc(OC)c(N(C)C(=O)c2c(C)oc3ncnc(N4CCCCC4)c23)cc1Cl | -8.1%[46.1 µM] | / | -5.0 | -13.3% | /
COC(=O)c1cc(NC(=O)CC2SC(=Nc3ccccc3)N(CCc3c[nH]c4ccccc34)C2=O)cc(C(=O)OC)c1 (configuration not stated) | ? | ? | 25.6 | -15.8% | 4.47µM*
O=C(/C=C/c1ccc(Cl)cc1)Nc1ccc(CN2CCOCC2)cc1 | -23.5%[46.1 µM] | ? | -88.8* | ? | ?
COc1ccc(NC(C)=O)cc1NC(=O)c1cccc(S(=O)(=O)N2CCc3ccccc32)c1 | / | / | -0.9 | -24.5% | 10µM*
CCNC(=O)CSc1nc2cc(S(=O)(=O)Nc3ccc(OC)cc3)ccc2o1 | -25.9%[46.1 µM] | ? | ? | -2.6% | -19.6%
CC1(C)CC(O)CC(C)(C)N1CC(O)COCc1ccccc1 (configuration not stated) | ? | -12.8%[46.1 µM] | 14.0 | -8.0% | 1.9%
